Reference: PubChem BioAssay (EPA / NIEHS)
Active and inactive are the calls of the source. Rule for the calls: active = hit-call score of the fitted dose curve at least 0.9, where 1 is the maximum; inactive = score below 0.9.

Experiments:
[1] = ATG_PBREM_CIS: Attagene CIS-FACTORIAL HepG2 Assay for human Phenobarbital-responsive Enhancer Module (PBREM) (AID 2282955); settings: HepG2 PBREM cis-reporter, Attagene multiplexed transcription; actives raise or lower the signal
In short: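 Endogenous transcription factor activity was read from reporter transcripts in transiently transfected human HepG2 liver cells after 24 h dosing. RT-PCR products were fluorescently labelled, HpaI-cut and sized by capillary electrophoresis; activity fitted bidirectionally against DMSO baseline.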

[2] = molecular target: Paired box protein Pax-6 (Homo sapiens) (UniProt P26367); test: ATG_Pax6_CIS: Attagene CIS-FACTORIAL HepG2 Assay for human Paired Box 6 (PAX6) (AID 2282956); settings: HepG2 CIS-FACTORIAL PAX6 reporter transcription, RNA readout; actives raise or lower the signal
In short: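 Values derive from bidirectional curve fitting of reporter mRNA signal relative to DMSO. HepG2 cells bearing transfected cis-regulated MRTUs were exposed for 24 h; transcripts were read by RT-PCR and capillary electrophoresis.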

[3] = ATG_PXRE_CIS: Attagene CIS-FACTORIAL HepG2 Assay for human Pregnane X Receptor Element (PXRE) (AID 2282957); settings: HepG2 Attagene CIS-FACTORIAL PXRE reporter, mRNA; actives raise or lower the signal
In short: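 Endogenous transcription factor activity in HepG2 was gauged through induction of reporter mRNA driven by a cis-regulating promoter element, sampled 24 h post-treatment. Activity was fitted in both directions against DMSO negative control.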

[4] = ATG_PPRE_CIS: Attagene CIS-FACTORIAL HepG2 Assay for human Peroxisome Proliferator-activated Response Element (PPRE) (AID 2282958); settings: HepG2 PPRE cis-element reporter, Attagene transcription factor profiling; actives raise or lower the signal
In short: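 Endogenous PPRE-driven transcription is measured in HepG2 cells carrying transfected multi-reporter constructs. Reporter transcripts are quantified by RT-PCR, HpaI digestion and capillary electrophoresis 24 h after dosing. DMSO baseline, bidirectional fit.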

[5] = ATG_RORE_CIS: Attagene CIS-FACTORIAL HepG2 Assay for human RAR-related Orphan Receptor Element (RORE) (AID 2282959); settings: HepG2 Attagene cis-factorial RORE reporter, mRNA; actives raise or lower the signal
In short: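 RORE reporter transcripts reflecting endogenous factor activity were read after 24 h compound exposure of transfected HepG2 cells, using reverse transcription, PCR, fluorescent labelling and capillary electrophoresis sizing. Gain or loss fitted against DMSO.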

[6] = ATG_Sox_CIS: Attagene CIS-FACTORIAL HepG2 Assay for human SRY-box transcription factor (SOX) (AID 2282960); settings: HepG2 Attagene cis-factorial SOX reporter, mRNA; actives raise or lower the signal
In short: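 Reporter transcripts, measured by RT-PCR and capillary electrophoresis of labelled fragments, report endogenous SOX transcription factor activity. Transiently transfected human HepG2 cells receive chemical for 24 h; changes in either direction are fitted relative to DMSO.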

[7] = molecular target: Transcription factor Sp1 (Homo sapiens) (UniProt P08047); test: ATG_Sp1_CIS: Attagene CIS-FACTORIAL HepG2 Assay for human Specificity Protein 1 (Sp1) (AID 2282961); settings: HepG2 Sp1 cis-reporter transcription, actives raise or lower the signal
In short: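 Read-out is reporter transcript level, measured by RT-PCR and fluorescent capillary electrophoresis after 24 h chemical treatment. System: transiently transfected HepG2 cells reporting endogenous transcription factor activity; gain or loss fitted against DMSO baseline.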

[8] = ATG_SREBP_CIS: Attagene CIS-FACTORIAL HepG2 Assay for human Sterol Regulatory Element Binding (SREBP) (AID 2282962); settings: HepG2 Attagene cis-factorial SREBP reporter, mRNA; actives raise or lower the signal
In short: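 Values derive from bidirectional curve fitting with DMSO as baseline. The underlying measurement is reporter mRNA from cis-element-regulated units in transiently transfected HepG2, quantified by RT-PCR and capillary electrophoresis after 24 h exposure.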

[9] = molecular target: Signal transducer and activator of transcription 3 (Homo sapiens) (UniProt P40763); test: ATG_STAT3_CIS: Attagene CIS-FACTORIAL HepG2 Assay for human Signal Transducer and Activator of Transcription 3 (STAT3) (AID 2282963); settings: HepG2, Attagene cis-factorial STAT3 reporter transcription; actives raise or lower the signal
In short: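 Uses human liver HepG2 transiently carrying cis-regulated reporter transcription units. Following 24 h dosing, reporter mRNA induction was detected by RT-PCR and capillary electrophoresis, analysed bidirectionally versus DMSO.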

[10] = ATG_TA_CIS: Attagene CIS-FACTORIAL HepG2 Assay for human TA Basal Promoter (AID 2282964); settings: HepG2 Attagene CIS-factorial TA basal promoter reporter; actives raise or lower the signal
In short: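 Read-out: fluorescent reporter-transcript fragments resolved by capillary electrophoresis after RT-PCR and HpaI digestion. Source: HepG2 cells carrying transiently transfected multi-reporter cis constructs, treated 24 h. Endpoint fitted bidirectionally relative to DMSO.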

Transcription factor Sp1 (Homo sapiens), sequence (P08047 whole entry, looked up): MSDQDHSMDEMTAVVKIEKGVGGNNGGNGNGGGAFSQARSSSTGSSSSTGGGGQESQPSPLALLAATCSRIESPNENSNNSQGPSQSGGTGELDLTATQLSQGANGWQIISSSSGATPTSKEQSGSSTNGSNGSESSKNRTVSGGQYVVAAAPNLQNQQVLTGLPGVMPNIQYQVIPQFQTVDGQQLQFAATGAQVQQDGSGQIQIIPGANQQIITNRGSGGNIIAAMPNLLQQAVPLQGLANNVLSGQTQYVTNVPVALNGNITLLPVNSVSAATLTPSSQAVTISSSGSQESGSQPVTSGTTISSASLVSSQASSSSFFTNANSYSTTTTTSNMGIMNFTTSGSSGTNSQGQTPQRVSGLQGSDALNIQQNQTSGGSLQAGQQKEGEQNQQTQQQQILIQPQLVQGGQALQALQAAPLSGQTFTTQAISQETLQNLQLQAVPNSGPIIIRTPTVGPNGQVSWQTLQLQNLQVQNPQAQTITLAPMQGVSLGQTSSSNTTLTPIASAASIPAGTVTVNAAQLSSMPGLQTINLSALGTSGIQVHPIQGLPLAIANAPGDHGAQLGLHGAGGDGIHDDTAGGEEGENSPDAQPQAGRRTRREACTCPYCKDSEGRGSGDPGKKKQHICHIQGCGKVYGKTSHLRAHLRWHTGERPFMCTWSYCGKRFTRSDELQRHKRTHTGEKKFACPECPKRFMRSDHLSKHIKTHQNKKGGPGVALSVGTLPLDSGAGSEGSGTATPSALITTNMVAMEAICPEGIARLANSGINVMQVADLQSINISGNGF
Signal transducer and activator of transcription 3 (Homo sapiens), sequence (P40763 whole entry, looked up): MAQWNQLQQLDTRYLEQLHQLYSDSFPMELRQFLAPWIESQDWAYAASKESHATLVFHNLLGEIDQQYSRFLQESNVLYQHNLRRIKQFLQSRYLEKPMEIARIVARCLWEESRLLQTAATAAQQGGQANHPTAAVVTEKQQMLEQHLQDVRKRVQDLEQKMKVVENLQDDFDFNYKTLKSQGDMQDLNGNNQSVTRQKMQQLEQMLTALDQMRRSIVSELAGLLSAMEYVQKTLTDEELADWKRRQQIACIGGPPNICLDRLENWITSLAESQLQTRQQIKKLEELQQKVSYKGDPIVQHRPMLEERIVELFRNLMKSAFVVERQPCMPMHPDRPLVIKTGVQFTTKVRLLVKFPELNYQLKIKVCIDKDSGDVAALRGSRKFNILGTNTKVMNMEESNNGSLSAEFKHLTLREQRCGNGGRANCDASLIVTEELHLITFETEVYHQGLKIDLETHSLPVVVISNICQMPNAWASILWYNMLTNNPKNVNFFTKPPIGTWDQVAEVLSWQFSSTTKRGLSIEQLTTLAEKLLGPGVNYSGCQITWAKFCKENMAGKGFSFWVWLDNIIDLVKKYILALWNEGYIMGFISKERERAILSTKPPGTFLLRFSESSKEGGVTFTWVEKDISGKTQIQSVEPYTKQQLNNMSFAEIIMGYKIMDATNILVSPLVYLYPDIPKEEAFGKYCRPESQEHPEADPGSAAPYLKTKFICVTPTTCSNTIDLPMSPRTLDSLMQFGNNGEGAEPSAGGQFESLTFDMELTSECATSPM
Paired box protein Pax-6 (Homo sapiens), sequence (P26367 whole entry, looked up): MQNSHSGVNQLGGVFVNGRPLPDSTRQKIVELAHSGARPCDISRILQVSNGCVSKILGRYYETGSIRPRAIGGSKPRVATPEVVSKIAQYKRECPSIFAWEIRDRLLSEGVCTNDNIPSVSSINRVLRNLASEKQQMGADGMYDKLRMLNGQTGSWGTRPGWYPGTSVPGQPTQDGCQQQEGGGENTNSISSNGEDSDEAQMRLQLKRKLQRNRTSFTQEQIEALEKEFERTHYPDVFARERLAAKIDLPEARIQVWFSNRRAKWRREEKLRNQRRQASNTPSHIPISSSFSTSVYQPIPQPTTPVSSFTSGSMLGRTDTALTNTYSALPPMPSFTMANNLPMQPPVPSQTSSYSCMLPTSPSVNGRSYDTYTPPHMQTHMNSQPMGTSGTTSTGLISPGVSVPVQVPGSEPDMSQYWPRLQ

C1CCC(SSC2CCCCC2)CC1
outcome [1]: inactive | outcome [2]: inactive | outcome [3]: inactive | outcome [4]: inactive | outcome [5]: inactive | outcome [6]: inactive | AC50 [7]: 158 µM (active) | AC50 [8]: 100 µM (active) | outcome [9]: inactive | outcome [10]: inactive

COc1ccc2c(c1)c(CC(=O)O)c(C)n2C(=O)c1ccc(Cl)cc1
outcome [1]: inactive | outcome [2]: inactive | outcome [3]: inactive | AC50 [4]: 12.5 µM (active) | outcome [5]: inactive | outcome [6]: inactive | outcome [7]: inactive | outcome [8]: inactive | outcome [9]: inactive | outcome [10]: inactive

O=c1[nH]cc(F)c(=O)[nH]1
outcome [2]: inactive | outcome [4]: inactive | outcome [5]: inactive | outcome [6]: inactive | outcome [7]: inactive | AC50 [8]: 18.3 µM (active) | outcome [9]: inactive | outcome [10]: inactive

CCCCCCCCCCCCCO
outcome [1]: inactive | AC50 [2]: 34.3 µM (active) | outcome [4]: inactive | outcome [6]: inactive | outcome [7]: inactive | outcome [8]: inactive | outcome [9]: inactive | outcome [10]: inactive

CCCCCC(=O)O
outcome [2]: inactive | AC50 [3]: 53 µM (active) | outcome [4]: inactive | outcome [5]: inactive | outcome [6]: inactive | outcome [7]: inactive | outcome [8]: inactive | outcome [9]: inactive | outcome [10]: inactive

NCCO
outcome [2]: inactive | outcome [5]: inactive | outcome [6]: inactive | outcome [7]: inactive | outcome [8]: inactive | outcome [9]: inactive | outcome [10]: inactive

CCCCCCCCCCO
outcome [2]: inactive | outcome [5]: inactive | outcome [6]: inactive | outcome [7]: inactive | outcome [8]: inactive | outcome [9]: inactive | outcome [10]: inactive

CN1CCN(Cc2cc(-c3ccc4[nH]c(=O)oc4c3)co2)[C@@H](c2ccc(F)cc2)C1
outcome [1]: inactive | AC50 [2]: 47.4 µM (active) | outcome [6]: inactive | outcome [7]: inactive | AC50 [8]: 33 µM (active) | outcome [9]: inactive | AC50 [10]: 33 µM (active)

CC(=O)Oc1ccccc1C(=O)O
outcome [2]: inactive | AC50 [3]: 26.9 µM (active) | outcome [5]: inactive | outcome [6]: inactive | outcome [7]: inactive | outcome [8]: inactive | outcome [9]: inactive | outcome [10]: inactive

CCCCCCCC=O
outcome [2]: inactive | outcome [5]: inactive | outcome [6]: inactive | outcome [7]: inactive | outcome [8]: inactive | AC50 [9]: 37.7 µM (active) | outcome [10]: inactive

CC1(C)CC(N=C=O)CC(C)(CN=C=O)C1 (stereo not given)
outcome [1]: inactive | outcome [2]: inactive | outcome [5]: inactive | outcome [6]: inactive | outcome [7]: inactive | outcome [8]: inactive | outcome [9]: inactive | outcome [10]: inactive

NS(=O)(=O)c1cc2c(cc1Cl)NCNS2(=O)=O
outcome [2]: inactive | outcome [5]: inactive | outcome [6]: inactive | outcome [7]: inactive | outcome [8]: inactive | outcome [9]: inactive | outcome [10]: inactive

CNCc1cc(F)ccc1Oc1ccc(Cl)c(Cl)c1
outcome [2]: inactive | outcome [4]: inactive | outcome [5]: inactive | outcome [6]: inactive | outcome [7]: inactive | outcome [8]: inactive | outcome [9]: inactive | outcome [10]: inactive

Nc1ccc(S(=O)(=O)c2ccc(N)cc2)cc1
outcome [2]: inactive | outcome [3]: inactive | outcome [4]: inactive | outcome [5]: inactive | outcome [6]: inactive | outcome [7]: inactive | outcome [8]: inactive | outcome [9]: inactive | outcome [10]: inactive

Clc1cc(Cl)c(Cl)cc1Cl
outcome [2]: inactive | outcome [4]: inactive | outcome [5]: inactive | outcome [6]: inactive | outcome [7]: inactive | outcome [8]: inactive | outcome [9]: inactive | outcome [10]: inactive

CCCCCCCCCCCCCCCCCC(=O)O
outcome [2]: inactive | outcome [3]: inactive | outcome [5]: inactive | outcome [6]: inactive | outcome [7]: inactive | outcome [8]: inactive | outcome [9]: inactive | outcome [10]: inactive

Cc1cccc([N+](=O)[O-])c1C
outcome [1]: inactive | outcome [2]: inactive | outcome [4]: inactive | outcome [6]: inactive | outcome [7]: inactive | outcome [8]: inactive | outcome [9]: inactive | outcome [10]: inactive

COC(=O)c1ccc(O)cc1
outcome [2]: inactive | outcome [3]: inactive | outcome [4]: inactive | outcome [6]: inactive | outcome [7]: inactive | outcome [8]: inactive | outcome [9]: inactive | outcome [10]: inactive

NC(=O)Cn1c(=O)cc(CCN2CCN(c3nccc4sccc34)CC2)c2ccc(F)cc21
outcome [2]: inactive | outcome [4]: inactive | outcome [5]: inactive | outcome [6]: inactive | outcome [7]: inactive | AC50 [8]: 18.4 µM (active) | outcome [9]: inactive | outcome [10]: inactive

O=C(N[C@@H](Cc1ccccc1)[C@@H](O)C(=O)N1C[C@@H](O)[C@@H](O)C1)c1cc2cc(Cl)ccc2[nH]1
outcome [2]: inactive | outcome [3]: inactive | outcome [4]: inactive | outcome [5]: inactive | outcome [6]: inactive | outcome [7]: inactive | outcome [8]: inactive | outcome [9]: inactive | AC50 [10]: 128 µM (active)

CN1CCCC1=O
outcome [2]: inactive | outcome [3]: inactive | outcome [5]: inactive | outcome [6]: inactive | outcome [7]: inactive | outcome [8]: inactive | outcome [9]: inactive | outcome [10]: inactive

O=[N+]([O-])C(CO)(CO)CO
outcome [2]: inactive | AC50 [3]: 48.1 µM (active) | outcome [4]: inactive | outcome [5]: inactive | outcome [6]: inactive | outcome [7]: inactive | outcome [8]: inactive | outcome [9]: inactive | outcome [10]: inactive

OC[C@@H](O)[C@@H](O)[C@H](O)[C@H](O)CO
outcome [2]: inactive | outcome [5]: inactive | outcome [6]: inactive | outcome [7]: inactive | outcome [8]: inactive | outcome [9]: inactive | outcome [10]: inactive

CCOC(=O)C(C)(C)Oc1ccc(Cl)cc1
outcome [2]: inactive | outcome [3]: inactive | outcome [4]: inactive | outcome [5]: inactive | outcome [6]: inactive | outcome [7]: inactive | outcome [8]: inactive | outcome [9]: inactive | outcome [10]: inactive

Cc1nc(C)nc(N2C[C@@H](C)N(c3ccnc([C@@H](C)O)n3)[C@@H](C)C2)n1
outcome [2]: inactive | outcome [3]: inactive | outcome [5]: inactive | outcome [6]: inactive | outcome [7]: inactive | outcome [8]: inactive | outcome [9]: inactive | outcome [10]: inactive

CCCCCCCCCCCCCCCC
outcome [2]: inactive | AC50 [3]: 26.1 µM (active) | outcome [4]: inactive | outcome [6]: inactive | outcome [7]: inactive | outcome [8]: inactive | outcome [9]: inactive | outcome [10]: inactive

C=CCOC(=O)c1ccccc1C(=O)OCC=C
outcome [2]: inactive | AC50 [3]: 26.7 µM (active) | outcome [5]: inactive | outcome [6]: inactive | outcome [7]: inactive | outcome [8]: inactive | outcome [9]: inactive | outcome [10]: inactive

Cc1cc(NC(=O)C(=O)O)cc(C)c1Oc1ccc(O)c2c1CCC2
outcome [1]: inactive | outcome [2]: inactive | outcome [5]: inactive | outcome [6]: inactive | outcome [7]: inactive | outcome [8]: inactive | outcome [9]: inactive | outcome [10]: inactive

Cc1c(C(=O)O)c(O)cc2c1C(=O)c1c(O)c([C@@H]3O[C@H](CO)[C@@H](O)[C@H](O)[C@H]3O)c(O)c(O)c1C2=O
outcome [2]: inactive | outcome [4]: inactive | outcome [5]: inactive | outcome [6]: inactive | outcome [7]: inactive | outcome [8]: inactive | outcome [9]: inactive | outcome [10]: inactive

Cc1cccc(Nc2cc(Cl)nc(SCC(=O)O)n2)c1C
outcome [1]: inactive | outcome [2]: inactive | outcome [5]: inactive | outcome [6]: inactive | outcome [7]: inactive | outcome [8]: inactive | outcome [9]: inactive | outcome [10]: inactive

CC(CO)OC(C)CO (stereo not given) (tested in a mixture with another compound)
outcome [2]: inactive | outcome [3]: inactive | outcome [4]: inactive | outcome [5]: inactive | outcome [6]: inactive | outcome [7]: inactive | outcome [8]: inactive | outcome [9]: inactive | outcome [10]: inactive

Nc1nc(N)c2nc(CNc3ccc(C(=O)N[C@@H](CCC(=O)O)C(=O)O)cc3)cnc2n1
outcome [1]: inactive | outcome [2]: inactive | outcome [5]: inactive | outcome [6]: inactive | outcome [7]: inactive | outcome [8]: inactive | outcome [9]: inactive | outcome [10]: inactive
